# Data published in PubChem BioAssay AID1345085 (National Center for Advancing Translational Sciences (NCATS), 2018).
# Records with an inconclusive call do not appear. A number with no mark means an inactive call. Calls of active or inactive are those of the source. Calls follow the shape of the dose curve; as a rule, active = well fitted cell-killing curve with a large enough effect; inconclusive = small, poorly fitted or top-dose-only effect, or effect the other way; inactive = no such curve, though single readings can be large or run the other way.
# Test system: C33A
# Assay: Confirmatory qHTS for gynecologic anti-cancer compounds from libraries of approved drugs and bioactive compounds; also: nearly all actives have a fitted effect of over 55% in size
# Conditions: gynecologic cancer cell panel viability, ATPlite luminescence, 48 h; series mostly up to 57.6 µM; activity change, negative = viability loss: at the top concentration
# Procedure, shortened: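 ATP-based luminescent viability (ATPlite) after 48 h drug treatment at 37 °C, 5% CO2, across 57.5 uM–0.977 nM in 1:3 steps. Cells seeded at 1,000 per well 16 h beforehand; IC50 values computed, HEK 293T as selectivity control.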
# % is scaled to controls: 0 for no effect and ±100 for the full control effect; potency is read from the fitted curve at half-maximal effect.
SMILES,Potency,"activity change, negative = viability loss"
Cc1cc(Nc2cc(N3CCN(C)CC3)nc(/C=C/c3ccccc3)n2)n[nH]1,21.7 µM (active),–
OCCNC1CCCc2c1[nH]c1ccc(-c3ccccc3)cc21 (configuration not stated),17.2 µM (active),–
CN1C2CCC1CC(OC(=O)[C@H](CO)c1ccccc1)C2 (some centres not stated),–,1.35%
Cc1cc(CN2CCN(c3c(Br)cnc4nc(-c5ccc(N6CCN(C)CC6)cc5)[nH]c34)CC2)no1,24.3 µM (active),–
CC(C)n1nc(-c2cc3cc(O)ccc3[nH]2)c2c(N)ncnc21,3.06 µM (active),–
C=CC(=O)Nc1cc2c(Nc3ccc(F)c(Cl)c3)ncnc2cc1OCCCN1CCOCC1,24.3 µM (active),–
O=C(Nc1cn[nH]c1-c1nc2ccc(CN3CCOCC3)cc2[nH]1)NC1CC1,13.7 µM (active),–
CCN[C@H]1C[C@H](C)S(=O)(=O)c2sc(S(N)(=O)=O)cc21,–,8.15%
NS(=O)(=O)OC[C@@H]1C[C@@H](n2ccc3c(N[C@H]4CCc5ccccc54)ncnc32)C[C@@H]1O,4.85 µM (active),–
CCCC(Nc1nc(-c2ccc(NC(=O)NCC)c(OC)c2)ncc1C)c1cccnc1 (configuration not stated),0.153 µM (active),–
CN(C)c1ccc2nc3ccc(=[N+](C)C)cc-3sc2c1,21.7 µM (active),–
O=C(O)c1ccc(Nc2ncc3c(n2)-c2ccc(Cl)cc2C(c2c(F)cccc2F)=NC3)cc1,–,-8.05%
CCN(CC)CCNC(=O)c1c(C)[nH]c(/C=C2\C(=O)Nc3ccc(F)cc32)c1C,22.4 µM (active),–
O=c1cc(CN2CCOCC2)occ1OCCCCCSc1ccnc2cc(C(F)(F)F)ccc12,–,-17.5%
OCc1ccc(-c2ccc(-c3ccc(CO)s3)o2)s1,–,-12.9% [at 19.5 µM]
Cc1cncc2cccc(S(=O)(=O)N3CCCN(C(=O)CN)C[C@@H]3C)c12,–,8.41%

SMILES,Potency,"activity change, negative = viability loss"
Cn1c(=O)c(-c2c(Cl)cccc2Cl)cc2cnc(Nc3cccc(C(=O)O)c3)nc21,5.44 µM (active),–
Cc1ccn(-c2ccc(-c3ncco3)cc2)c(=O)c1-c1ccc2nc(N)ncc2c1,–,-9.79%
CC(C)C[C@H](NC(=O)[C@H](Cc1ccccc1)NC(=O)c1cnccn1)B(O)O,0.153 µM (active),–
Cc1c(C)n(Cc2ccc(-c3ccccc3C(=O)O)cc2)c2ccc(C(=O)N[C@@H](C)c3ccc([N+](=O)[O-])cc3)cc12,–,10.7%
C[C@@H](Oc1cc(-c2cnn(C3CCNCC3)c2)cnc1N)c1c(Cl)ccc(F)c1Cl,24.3 µM (active),–
CC1=C(/C=C/C(C)=C/C=C/C(C)=C/C(=O)Nc2ccc(O)cc2)C(C)(C)CCC1,3.85 µM (active),–
N#CC1(c2cccc(C(=O)Nc3cc(Oc4ccc5nc(NC(=O)C6CC6)sc5n4)ccc3F)c2Cl)CC1,–,-24.7%
O=C(NOCC1CC1)c1ccc(F)c(F)c1Nc1ccc(I)cc1Cl,–,-18.5%
Cn1cc(-c2ccc3ncc(Cc4ccc5ncccc5c4)n3n2)cn1,–,-11.7%
CC[C@]1(O)C[C@H]2CN(CCc3c([nH]c4ccccc34)[C@@](C(=O)OC)(c3cc4c(cc3OC)N(C=O)[C@H]3[C@@](O)(C(=O)OC)[C@H](OC(C)=O)[C@]5(CC)C=CCN6CC[C@]43[C@@H]65)C2)C1,0.306 µM (active),–
COc1ccc2cc3[n+](cc2c1OC)CCc1cc2c(cc1-3)OCO2,–,-16%
COc1cc(C(=O)N2CCC(N3CCN(C)CC3)CC2)ccc1Nc1ncc2c(n1)N(C)c1ccccc1C(=O)N2C,–,-2.45%
O=c1c2ccccc2nc2n1CCc1c-2[nH]c2ccccc12,–,17.7%
NC(=O)c1ccc2nc(-c3ccc(Oc4ccc(Cl)cc4)cc3)[nH]c2c1,–,-24.7%
Nc1ccc(-c2ccc3ncc4ccc(=O)n(-c5cccc(C(F)(F)F)c5)c4c3c2)cn1,0.172 µM (active),–
COc1cc(-c2nn(C3CCC(N4CCN(C(C)=O)CC4)CC3)c3ncnc(N)c23)ccc1NC(=O)c1cc2ccccc2n1C (configuration not stated),–,-12.7%
